Laboratory results: PubChem BioAssay (NCATS)
Inconclusive results are not listed. A call without a number means that no potency is given here. Values without a mark were called inactive. The source made the active and inactive calls. Calls come from the whole dose curve; as a rule, active = well fitted curve in the direction sought with a large enough effect; inconclusive = small, poorly fitted or top-dose-only effect, or another doubt; inactive = no such curve, though single readings can be large; an effect the other way counts as inactive or inconclusive. Non-standard residues stand in square brackets, D forms with d. Residues, ends and D or L forms follow the SMILES beside them. *: point of attachment. Sta = CC(C)C[C@H](N)[C@@H](O)CC(=O)O; Isovaleryl = CC(C)CC(=O)*

Key:
[1] = Quantitative High-Throughput drug screen in 47 multiple myeloma cell lines against the NCATS MIPE library collection: KMS12PE_JCRB cell viability assay (AID 1918972); note: nearly all actives have a fitted effect of over 30% in size; note: potency is the fitted concentration of half-maximal effect; for viability: series mostly up to about 46 µM
Procedure, shortened: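 Inhibition of cell viability is measured here. Each line was plated at 500 cells per well, treated with MIPE 4.0 drugs, kept 48 hours at 37C, then assayed for ATP content by CellTiter-Glo luminescence.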

[2] = Quantitative High-Throughput drug screen in 47 multiple myeloma cell lines against the NCATS MIPE library collection: KMS20_JCRB cell viability assay (AID 1918973); note: nearly all actives have a fitted effect of over 45% in size; note: potency is the fitted concentration of half-maximal effect
Procedure, shortened: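 CellTiter-Glo luminescence (ATP) after 48 h compound exposure, 37C/5% CO2; 500 cells/well; MIPE 4.0 approved/investigational drugs pinned in; DMSO = 100%, media only = 0% viability.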

[3] = Quantitative High-Throughput drug screen in 47 multiple myeloma cell lines against the NCATS MIPE library collection: KMS26_JCRB cell viability assay (AID 1918975); note: nearly all actives have a fitted effect of over 45% in size; note: potency is the fitted concentration of half-maximal effect
Procedure, shortened: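 Steps: seed 500 cells per well; pin-transfer MIPE 4.0 library; incubate 48 h at 37C, 5% CO2, humidified; add CellTiter-Glo, 5 min room temperature; read luminescence.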

[4] = Quantitative High-Throughput drug screen in 47 multiple myeloma cell lines against the NCATS MIPE library collection: MOLP8_DSMZ cell viability assay (AID 1918977); note: nearly all actives have a fitted effect of over 45% in size
Procedure, shortened: (§1)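 ATP-based luminescence (CellTiter-Glo, 5 min RT incubation) quantified surviving cells following two days' treatment with MIPE 4.0 agents at 37 °C, 5% CO2.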

[5] = Quantitative High-Throughput drug screen in 47 multiple myeloma cell lines against the NCATS MIPE library collection: OCIMY1_PLB cell viability assay (AID 1918979); note: nearly all actives have a fitted effect of over 35% in size; note: potency is the fitted concentration of half-maximal effect; for viability: series mostly up to about 46 µM
Procedure, shortened: as §1

[6] = Quantitative High-Throughput drug screen in 47 multiple myeloma cell lines against the NCATS MIPE library collection: MM1R_ATCC cell viability assay (AID 1918981); note: nearly all actives have a fitted effect of over 35% in size; note: potency is the fitted concentration of half-maximal effect
Procedure, shortened: as §1

[7] = Quantitative High-Throughput drug screen in 47 multiple myeloma cell lines against the NCATS MIPE library collection: LP1_DSMZ cell viability assay (AID 1918982); note: nearly all actives have a fitted effect of over 35% in size; note: potency is the fitted concentration of half-maximal effect
Procedure, shortened: as §1

[8] = Quantitative High-Throughput drug screen in 47 multiple myeloma cell lines against the NCATS MIPE library collection: KMS28PE_JCRB cell viability assay (AID 1918983); note: nearly all actives have a fitted effect of over 35% in size; note: potency is the fitted concentration of half-maximal effect
Procedure, shortened: as §1

[9] = Quantitative High-Throughput drug screen in 47 multiple myeloma cell lines against the NCATS MIPE library collection: L363_DSMZ cell viability assay (AID 1918984); note: nearly all actives have a fitted effect of over 40% in size; note: potency is the fitted concentration of half-maximal effect
Procedure, shortened: as §1

[10] = Quantitative High-Throughput drug screen in 47 multiple myeloma cell lines against the NCATS MIPE library collection: OPM1_PLB cell viability assay (AID 1918989); note: nearly all actives have a fitted effect of over 40% in size; note: potency is the fitted concentration of half-maximal effect
Procedure, shortened: as §1

[11] = Quantitative High-Throughput drug screen in 47 multiple myeloma cell lines against the NCATS MIPE library collection: NCIH929_DSMZ cell viability assay (AID 1918978); note: nearly all actives have a fitted effect of over 35% in size; note: potency is the fitted concentration of half-maximal effect
Procedure, shortened: as §1

[12] = Quantitative High-Throughput drug screen in 47 multiple myeloma cell lines against the NCATS MIPE library collection: KMS34_JCRB cell viability assay (AID 1918985); note: nearly all actives have a fitted effect of over 40% in size; note: potency is the fitted concentration of half-maximal effect
Procedure, shortened: as §1

[13] = Quantitative High-Throughput drug screen in 47 multiple myeloma cell lines against the NCATS MIPE library collection: XG6_PLB cell viability assay (AID 1919865); note: nearly all actives have a fitted effect of over 40% in size; note: potency is the fitted concentration of half-maximal effect
Procedure, shortened: as §1

[14] = Quantitative High-Throughput drug screen in 47 multiple myeloma cell lines against the NCATS MIPE library collection: OCIMY5_PLB cell viability assay (AID 1918988); note: nearly all actives have a fitted effect of over 65% in size; note: potency is the fitted concentration of half-maximal effect
Procedure, shortened: as §1

[15] = Quantitative High-Throughput drug screen in 47 multiple myeloma cell lines against the NCATS MIPE library collection: SKMM1_PLB cell viability assay (AID 1919863); details: SKMM1 myeloma viability, CellTiter-Glo ATP, 48 h; viability: stronger effect = lower value; note: nearly all actives have a fitted effect of over 35% in size; note: potency is the fitted concentration of half-maximal effect; for viability: series mostly up to about 46 µM
Procedure, shortened: as §1

[16] = Quantitative High-Throughput drug screen in 47 multiple myeloma cell lines against the NCATS MIPE library collection: MM1S_ATCC cell viability assay (AID 1918980); note: nearly all actives have a fitted effect of over 45% in size; note: potency is the fitted concentration of half-maximal effect
Procedure, shortened: as §1

[17] = Quantitative High-Throughput drug screen in 47 multiple myeloma cell lines against the NCATS MIPE library collection: U266_ATCC cell viability assay (AID 1919864); note: nearly all actives have a fitted effect of over 35% in size; note: potency is the fitted concentration of half-maximal effect
Procedure, shortened: as §1

[18] = Quantitative High-Throughput drug screen in 47 multiple myeloma cell lines against the NCATS MIPE library collection: OCIMY7_PLB cell viability assay (AID 1918987); note: nearly all actives have a fitted effect of over 65% in size; note: potency is the fitted concentration of half-maximal effect
Procedure, shortened: as §1

[19] = Quantitative High-Throughput drug screen in 47 multiple myeloma cell lines against the NCATS MIPE library collection: MMM1_PLB cell viability assay (AID 1918976)
Procedure, shortened: as §1

Compound: CC(C)CC(=O)N[C@H](C(=O)N[C@H](C(=O)N[C@@H](CC(C)C)[C@@H](O)CC(=O)N[C@@H](C)C(=O)N[C@@H](CC(C)C)[C@@H](O)CC(=O)O)C(C)C)C(C)C (Isovaleryl-VV[Sta]A[Sta]-OH)
- Potency [1]: inactive
- Potency [2]: inactive
- Potency [3]: inactive
- Potency [4]: inactive
- Potency [5]: inactive
- Potency [6]: inactive
- Potency [7]: inactive
- Potency [8]: inactive
- Potency [9]: inactive
- Potency [10]: inactive

Compound: CN1C(C(=O)Nc2ccccn2)=C(O)c2sccc2S1(=O)=O
- Potency [1]: inactive
- Potency [3]: inactive
- Potency [11]: inactive
- Potency [5]: inactive
- Potency [6]: inactive
- Potency [7]: inactive
- Potency [12]: inactive
- Potency [10]: inactive
- Potency [13]: inactive

Compound: NC(=O)Cc1cccc(C(=O)c2ccccc2)c1N
- Potency [1]: inactive
- Potency [3]: inactive
- Potency [4]: inactive
- Potency [11]: inactive
- Potency [6]: inactive
- Potency [7]: inactive
- Potency [8]: inactive
- Potency [9]: inactive
- Potency [14]: 4.69 µM (active)
- viability [15]: 121%
- Potency [13]: inactive

Compound: Oc1ccc(OCc2ccccc2)cc1
- Potency [1]: inactive
- Potency [11]: inactive
- Potency [5]: inactive
- Potency [16]: inactive
- Potency [6]: inactive
- Potency [7]: inactive
- Potency [8]: inactive
- Potency [9]: inactive
- Potency [12]: 18.7 µM (active)
- Potency [10]: inactive
- Potency [15]: 7.43 µM (active)

Compound: O=C(NCC1CCCCN1)c1cc(OCC(F)(F)F)ccc1OCC(F)(F)F (centres undefined)
- Potency [1]: 2.09 µM (active)
- Potency [2]: 7.43 µM (active)
- Potency [11]: 9.35 µM (active)
- Potency [16]: 8.33 µM (active)
- Potency [9]: 0.743 µM (active)
- Potency [10]: 9.35 µM (active)
- Potency [17]: 9.35 µM (active)
- Potency [13]: 3.32 µM (active)

Compound: Nc1cccc2c1CN(C1CCC(=O)NC1=O)C2=O (centres undefined)
- Potency [1]: inactive
- Potency [3]: 0.605 µM (active)
- Potency [4]: inactive
- Potency [8]: 0.171 µM (active)
- Potency [12]: inactive
- Potency [10]: inactive
- viability [15]: 122%
- Potency [17]: inactive

Compound: CC(C)(S)[C@@H](N)C(=O)O
- Potency [1]: inactive
- Potency [3]: inactive
- Potency [4]: inactive
- Potency [11]: inactive
- Potency [5]: inactive
- Potency [7]: inactive
- Potency [8]: inactive
- Potency [9]: inactive
- Potency [18]: inactive
- Potency [10]: inactive
- viability [15]: 133%
- Potency [13]: inactive

Compound: COc1cc2nc(N3CCN(C(=O)C4CCCO4)CC3)nc(N)c2cc1OC (centres undefined)
- Potency [1]: 16.6 µM (active)
- Potency [4]: inactive
- Potency [11]: inactive
- Potency [5]: inactive
- Potency [16]: inactive
- Potency [6]: inactive
- Potency [8]: inactive
- Potency [9]: 1.48 µM (active)
- Potency [10]: inactive
- Potency [17]: inactive

Compound: COc1ccc2cc([C@H](C)C(=O)O)ccc2c1
- Potency [1]: inactive
- Potency [3]: inactive
- Potency [19]: 16.6 µM (active)
- Potency [4]: inactive
- Potency [11]: inactive
- Potency [16]: inactive
- Potency [6]: inactive
- Potency [7]: inactive
- Potency [12]: inactive
- Potency [18]: 33.2 µM (active)
- viability [15]: 105%
- Potency [17]: inactive
- Potency [13]: inactive

Compound: CC(S)C(=O)NCC(=O)O (centres undefined)
- Potency [1]: inactive
- Potency [4]: inactive
- Potency [11]: inactive
- Potency [5]: inactive
- Potency [6]: inactive
- Potency [8]: inactive
- Potency [14]: inactive
- Potency [10]: inactive
- viability [15]: 132%
- Potency [13]: inactive

Compound: Oc1ccc2ccccc2c1SSc1c(O)ccc2ccccc12
- Potency [1]: 20.9 µM (active)
- Potency [2]: 9.35 µM (active)
- Potency [3]: 9.35 µM (active)
- Potency [11]: 8.33 µM (active)
- Potency [5]: 20.9 µM (active)
- Potency [16]: 14.8 µM (active)
- Potency [6]: 14.8 µM (active)
- Potency [7]: 23.5 µM (active)
- Potency [9]: 13.2 µM (active)
- Potency [12]: 5.9 µM (active)
- Potency [18]: 4.69 µM (active)
- Potency [10]: 8.33 µM (active)
- Potency [15]: 18.7 µM (active)

Compound: Cc1ccc(S(=O)(=O)NC(=O)NN2CC3CCCC3C2)cc1 (centres undefined)
- Potency [1]: 26.4 µM (active)
- Potency [2]: 10.5 µM (active)
- Potency [16]: 20.9 µM (active)
- Potency [10]: 20.9 µM (active)
- Potency [17]: 20.9 µM (active)

Compound: Cc1nc(Nc2ncc(C(=O)Nc3c(C)cccc3Cl)s2)cc(N2CCN(CCO)CC2)n1
- Potency [2]: 0.332 µM (active)
- Potency [9]: 1.32 µM (active)
- Potency [12]: 0.59 µM (active)
- Potency [10]: 0.833 µM (active)
- Potency [13]: 0.0332 µM (active)

Compound: CCc1nc(N)nc(N)c1-c1ccc(Cl)cc1
- Potency [2]: inactive
- Potency [4]: inactive
- Potency [11]: inactive
- Potency [16]: 16.6 µM (active)
- Potency [7]: 8.33 µM (active)
- Potency [8]: inactive
- Potency [14]: inactive
- Potency [10]: 2.35 µM (active)

Compound: Cc1cccc(C)c1OCC(=O)N[C@@H](Cc1ccccc1)[C@@H](O)C[C@H](Cc1ccccc1)NC(=O)[C@H](C(C)C)N1CCCNC1=O
- Potency [3]: 18.7 µM (active)
- Potency [16]: 20.9 µM (active)
- Potency [8]: 20.9 µM (active)
- Potency [18]: 11.8 µM (active)
- Potency [14]: inactive
- Potency [10]: 18.7 µM (active)
- Potency [17]: inactive

Compound: CC(C)c1ccc2oc3nc(N)c(C(=O)O)cc3c(=O)c2c1
- Potency [11]: inactive
- Potency [6]: inactive
- Potency [8]: inactive
- Potency [13]: inactive
